# Source: the supplement of paper PMC10849652
# Targets with a hit are over-represented here; the source holds about 8,800 in all. About 0.5% of all pairs of compound and target were hits. Values without a mark were called inactive.
# Compound: CC1=C(C2=C(C=C1)C(=O)C3=CC=CC=C3N2CCCN)C
# Test: log2 fold change, soluble protein after heating vs DMSO (PISA); higher = thermal stabilisation; K562 lysate, 10 uM; active = over 0.2 and 3.5 SD of the protein, either way, in both replicates (recomputed)
# Outline: (§1)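 Dounce homogenisation of K562 pellets in PBS pH 7.4 with 1 mM MgCl2 produced a crude extract, used at 1 mg/mL protein. Exposure to 10 μM compound lasted 30 min, and aliquots were then heated for 3 min across 48°C-58°C, pooled and brought to 0.5% NP-40 at 4°C. The supernatant after 21,000xg for 90 min was quantified by TMTpro 16plex LC-MS/MS with channel sums equalised. Duplicate values are given as log-two fold change in thermal stability relative to solvent controls.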
# Chain of UniProt Q9H8H3 (Q9H8H3 whole entry, looked up): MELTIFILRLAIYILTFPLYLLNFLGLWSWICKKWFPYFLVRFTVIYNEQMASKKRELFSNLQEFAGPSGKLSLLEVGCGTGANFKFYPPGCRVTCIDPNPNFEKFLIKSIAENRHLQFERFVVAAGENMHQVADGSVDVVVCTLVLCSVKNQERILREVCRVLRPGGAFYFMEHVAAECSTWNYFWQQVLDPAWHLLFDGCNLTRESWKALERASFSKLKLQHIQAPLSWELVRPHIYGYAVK
# Chain of UniProt Q9GZY8 (Q9GZY8 whole entry, looked up): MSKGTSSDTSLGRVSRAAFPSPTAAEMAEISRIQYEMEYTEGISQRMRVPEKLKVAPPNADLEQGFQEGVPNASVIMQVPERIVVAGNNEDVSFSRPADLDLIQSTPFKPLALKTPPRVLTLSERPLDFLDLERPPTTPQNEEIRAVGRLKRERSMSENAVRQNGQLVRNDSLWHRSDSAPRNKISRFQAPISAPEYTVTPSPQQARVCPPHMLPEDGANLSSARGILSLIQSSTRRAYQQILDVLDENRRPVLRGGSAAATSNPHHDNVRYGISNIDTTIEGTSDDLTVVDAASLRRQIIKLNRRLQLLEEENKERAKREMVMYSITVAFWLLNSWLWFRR
# Chain of UniProt Q9NQ29 (Q9NQ29 whole entry, looked up): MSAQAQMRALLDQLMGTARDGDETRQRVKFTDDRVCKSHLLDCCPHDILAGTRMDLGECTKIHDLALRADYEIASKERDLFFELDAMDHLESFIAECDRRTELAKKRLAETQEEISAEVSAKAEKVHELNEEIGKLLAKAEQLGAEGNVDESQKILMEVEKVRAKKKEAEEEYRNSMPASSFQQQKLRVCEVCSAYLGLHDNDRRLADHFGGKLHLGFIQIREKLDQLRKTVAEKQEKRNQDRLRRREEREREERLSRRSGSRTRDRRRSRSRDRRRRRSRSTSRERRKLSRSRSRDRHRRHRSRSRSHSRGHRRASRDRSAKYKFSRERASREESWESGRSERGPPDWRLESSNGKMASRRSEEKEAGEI
# Chain of UniProt Q15058 (Q15058 whole entry, looked up): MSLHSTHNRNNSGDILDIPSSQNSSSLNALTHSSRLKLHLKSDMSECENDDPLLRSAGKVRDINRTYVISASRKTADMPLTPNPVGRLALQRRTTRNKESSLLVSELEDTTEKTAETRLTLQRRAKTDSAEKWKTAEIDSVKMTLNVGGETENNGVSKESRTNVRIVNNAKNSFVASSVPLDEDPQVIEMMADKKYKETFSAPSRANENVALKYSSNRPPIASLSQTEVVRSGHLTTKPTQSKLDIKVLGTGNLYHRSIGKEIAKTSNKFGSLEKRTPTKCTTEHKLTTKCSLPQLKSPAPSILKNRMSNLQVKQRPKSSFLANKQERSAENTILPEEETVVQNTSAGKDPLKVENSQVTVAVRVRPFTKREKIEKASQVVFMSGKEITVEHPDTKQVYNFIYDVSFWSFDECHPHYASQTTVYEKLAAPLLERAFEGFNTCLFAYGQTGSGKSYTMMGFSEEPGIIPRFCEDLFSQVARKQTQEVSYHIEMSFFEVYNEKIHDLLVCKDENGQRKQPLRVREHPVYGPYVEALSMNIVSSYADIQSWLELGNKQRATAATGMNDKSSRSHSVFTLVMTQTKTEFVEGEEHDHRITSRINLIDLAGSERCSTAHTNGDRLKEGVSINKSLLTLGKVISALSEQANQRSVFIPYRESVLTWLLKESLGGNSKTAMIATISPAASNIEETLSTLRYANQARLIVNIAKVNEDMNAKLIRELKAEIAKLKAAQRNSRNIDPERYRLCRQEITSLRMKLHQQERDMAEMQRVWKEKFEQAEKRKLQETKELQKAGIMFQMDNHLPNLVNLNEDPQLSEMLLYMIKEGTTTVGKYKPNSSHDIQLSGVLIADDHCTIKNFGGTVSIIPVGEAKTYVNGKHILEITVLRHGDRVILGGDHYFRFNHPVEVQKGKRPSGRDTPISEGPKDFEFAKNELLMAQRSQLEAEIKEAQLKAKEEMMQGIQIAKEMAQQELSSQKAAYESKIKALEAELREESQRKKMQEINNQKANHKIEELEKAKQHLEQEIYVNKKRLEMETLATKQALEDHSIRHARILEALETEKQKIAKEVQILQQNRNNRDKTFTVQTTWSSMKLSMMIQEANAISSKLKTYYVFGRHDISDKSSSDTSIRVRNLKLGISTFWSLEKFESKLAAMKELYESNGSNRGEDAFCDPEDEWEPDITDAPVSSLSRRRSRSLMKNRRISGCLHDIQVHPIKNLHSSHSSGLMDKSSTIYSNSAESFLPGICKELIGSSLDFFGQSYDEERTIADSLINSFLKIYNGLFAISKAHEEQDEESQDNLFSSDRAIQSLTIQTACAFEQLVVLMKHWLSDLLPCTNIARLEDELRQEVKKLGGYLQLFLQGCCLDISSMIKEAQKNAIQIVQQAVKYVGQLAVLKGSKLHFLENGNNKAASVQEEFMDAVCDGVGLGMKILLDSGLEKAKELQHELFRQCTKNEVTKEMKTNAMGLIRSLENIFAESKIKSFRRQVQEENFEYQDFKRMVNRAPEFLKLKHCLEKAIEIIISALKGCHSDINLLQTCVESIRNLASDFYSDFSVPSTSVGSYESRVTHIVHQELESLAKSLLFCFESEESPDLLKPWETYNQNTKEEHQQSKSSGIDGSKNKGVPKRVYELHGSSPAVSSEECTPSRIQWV
# Chain of UniProt P28838 (P28838 whole entry, looked up): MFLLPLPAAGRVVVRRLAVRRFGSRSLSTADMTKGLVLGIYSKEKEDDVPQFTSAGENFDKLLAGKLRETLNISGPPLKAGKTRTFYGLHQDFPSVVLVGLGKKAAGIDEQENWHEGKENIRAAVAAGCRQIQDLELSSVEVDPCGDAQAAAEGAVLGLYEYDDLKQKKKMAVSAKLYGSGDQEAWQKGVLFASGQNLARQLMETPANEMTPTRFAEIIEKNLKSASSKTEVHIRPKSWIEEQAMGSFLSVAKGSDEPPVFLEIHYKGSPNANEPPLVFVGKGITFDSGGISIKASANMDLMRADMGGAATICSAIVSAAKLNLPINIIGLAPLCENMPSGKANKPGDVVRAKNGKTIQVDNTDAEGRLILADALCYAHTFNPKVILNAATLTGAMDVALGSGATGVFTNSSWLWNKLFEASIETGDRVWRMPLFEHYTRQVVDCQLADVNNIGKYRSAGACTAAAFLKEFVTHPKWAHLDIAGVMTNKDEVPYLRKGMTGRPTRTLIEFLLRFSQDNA
# Chain of UniProt O00629 (O00629 whole entry, looked up): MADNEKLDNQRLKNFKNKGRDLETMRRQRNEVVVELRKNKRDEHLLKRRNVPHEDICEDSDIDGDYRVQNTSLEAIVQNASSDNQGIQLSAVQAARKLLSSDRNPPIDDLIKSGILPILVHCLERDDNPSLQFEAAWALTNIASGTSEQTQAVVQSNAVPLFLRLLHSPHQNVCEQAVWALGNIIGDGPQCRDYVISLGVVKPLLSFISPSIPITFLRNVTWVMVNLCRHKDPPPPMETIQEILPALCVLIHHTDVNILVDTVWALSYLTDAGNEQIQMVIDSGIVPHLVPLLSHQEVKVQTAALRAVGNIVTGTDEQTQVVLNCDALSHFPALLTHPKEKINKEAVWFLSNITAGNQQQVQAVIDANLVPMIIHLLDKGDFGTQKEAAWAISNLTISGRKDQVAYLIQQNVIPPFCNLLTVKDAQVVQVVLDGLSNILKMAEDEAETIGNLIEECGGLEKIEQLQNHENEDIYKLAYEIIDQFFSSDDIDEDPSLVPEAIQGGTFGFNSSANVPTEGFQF
# Chain of UniProt P48059 (P48059 whole entry, looked up): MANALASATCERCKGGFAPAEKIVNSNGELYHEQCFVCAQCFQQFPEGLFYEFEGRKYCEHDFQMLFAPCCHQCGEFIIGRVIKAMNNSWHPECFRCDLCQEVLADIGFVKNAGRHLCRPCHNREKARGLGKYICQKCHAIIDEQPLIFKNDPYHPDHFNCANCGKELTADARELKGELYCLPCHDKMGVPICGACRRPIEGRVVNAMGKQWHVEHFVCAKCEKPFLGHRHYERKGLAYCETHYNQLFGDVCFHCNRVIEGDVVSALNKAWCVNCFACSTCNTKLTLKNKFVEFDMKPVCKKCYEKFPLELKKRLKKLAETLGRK
# Chain of UniProt P07948 (P07948 whole entry, looked up): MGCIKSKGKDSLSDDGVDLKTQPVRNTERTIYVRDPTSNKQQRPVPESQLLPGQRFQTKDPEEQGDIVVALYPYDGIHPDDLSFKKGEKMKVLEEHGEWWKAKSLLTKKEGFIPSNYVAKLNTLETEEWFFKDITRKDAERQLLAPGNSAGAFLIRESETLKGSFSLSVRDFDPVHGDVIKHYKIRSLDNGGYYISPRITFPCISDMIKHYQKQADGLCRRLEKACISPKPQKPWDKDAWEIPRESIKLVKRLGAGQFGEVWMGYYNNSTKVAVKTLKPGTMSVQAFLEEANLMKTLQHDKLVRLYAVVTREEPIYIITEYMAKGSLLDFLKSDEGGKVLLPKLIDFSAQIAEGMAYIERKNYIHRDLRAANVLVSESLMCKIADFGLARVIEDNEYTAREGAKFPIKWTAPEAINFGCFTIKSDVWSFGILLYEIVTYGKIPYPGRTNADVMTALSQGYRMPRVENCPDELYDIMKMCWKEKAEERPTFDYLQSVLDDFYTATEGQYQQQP
# Chain of UniProt Q00013 (Q00013 whole entry, looked up): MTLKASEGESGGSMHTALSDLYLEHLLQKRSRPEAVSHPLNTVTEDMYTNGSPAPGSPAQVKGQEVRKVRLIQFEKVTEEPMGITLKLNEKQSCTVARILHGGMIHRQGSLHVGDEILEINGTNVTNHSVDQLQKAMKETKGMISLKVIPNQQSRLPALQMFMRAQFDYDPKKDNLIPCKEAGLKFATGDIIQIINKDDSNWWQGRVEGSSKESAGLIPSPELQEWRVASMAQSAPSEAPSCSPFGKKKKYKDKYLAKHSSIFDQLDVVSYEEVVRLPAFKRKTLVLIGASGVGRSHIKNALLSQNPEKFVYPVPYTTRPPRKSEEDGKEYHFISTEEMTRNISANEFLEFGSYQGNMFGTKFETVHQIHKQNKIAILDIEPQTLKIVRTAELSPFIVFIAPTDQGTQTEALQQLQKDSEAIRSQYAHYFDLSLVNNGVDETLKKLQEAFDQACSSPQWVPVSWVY
row,Target,log2 fold change
1,MED16 (UniProt Q9Y2X0),-0.01
2,LAP3 (UniProt P28838),-0.042
3,LUZP1 (UniProt Q86V48),0.012
4,KSR1 (UniProt Q8IVT5),-0.032
5,LTN1 isoform 3 (UniProt O94822),-0.009
6,MAP2K3 isoform 3 (UniProt P46734),-0.095
7,MRPL46 (UniProt Q9H2W6),0.005
8,MCU (UniProt Q8NE86),0.02
9,KIF14 (UniProt Q15058),-0.011
10,KIF15 (UniProt Q9NS87),-0.027
11,MAP3K4 (UniProt Q9Y6R4),-0.012
12,LIMS1 isoform 3 (UniProt P48059),-0.01
13,KIF11 (UniProt P52732),0.01
14,KIFC1 (UniProt Q9BW19),0.004
15,MAT2B (UniProt Q9NZL9),0.016
16,MFF isoform 2 (UniProt Q9GZY8),0.004
17,KPNA2 (UniProt P52292),-0.027
18,MED8 isoform 2 (UniProt Q96G25),-0.001
19,MAPK8 isoform 3 (UniProt P45983),-0.017
20,MGST3 (UniProt O14880),-0.03

row,Target,log2 fold change
1,KIF4A (UniProt O95239),-0.027
2,MPP1 (UniProt Q00013),0.018
3,MAP4 (UniProt E7EVA0),0.008
4,LARS2 (UniProt Q15031),0.063
5,LIMK2 isoform 3 (UniProt P53671),-0.005
6,KPNA4 (UniProt O00629),0.019
7,MAP7D3 (UniProt Q8IWC1),0.009
8,METTL7A (UniProt Q9H8H3),-0.055
9,LYN (UniProt P07948),-0.043
10,LUC7L (UniProt Q9NQ29),0.007
11,LYSMD3 (UniProt Q7Z3D4),-0.003
12,KRR1 (UniProt Q13601),-0.032
13,METTL2A (UniProt Q96IZ6),0.038
14,MARK3 (UniProt P27448),-0.009
15,MLH1 (UniProt P40692),-0.055
16,KLC2 (UniProt Q9H0B6),-0.036
17,MCCC1 (UniProt Q96RQ3),0.026
18,MAPK3 (UniProt P27361),-0.006
19,MITD1 (UniProt Q8WV92),-0.071

# Compound: CC1=C(C=C(C=C1)NC(=O)C2=CC(=CC=C2)C(C)(C)C#N)NC3=CC4=C(C=C3)N=CN(C4=O)C
# Test: as above
# Outline: as §1
row,Target,log2 fold change
1,MED16 (UniProt Q9Y2X0),-0.038
2,LAP3 (UniProt P28838),0.117
3,LUZP1 (UniProt Q86V48),0.011
4,KSR1 (UniProt Q8IVT5),0.007
5,LTN1 isoform 3 (UniProt O94822),-0.018
6,MAP2K3 isoform 3 (UniProt P46734),0.021
7,MRPL46 (UniProt Q9H2W6),-0.002
8,MCU (UniProt Q8NE86),0.034
9,KIF14 (UniProt Q15058),0.007
10,KIF15 (UniProt Q9NS87),0.02
11,MAP3K4 (UniProt Q9Y6R4),-0.006
12,LIMS1 isoform 3 (UniProt P48059),0.052
13,KIF11 (UniProt P52732),-0.019
14,KIFC1 (UniProt Q9BW19),0.002
15,MAT2B (UniProt Q9NZL9),0.015
16,MFF isoform 2 (UniProt Q9GZY8),0.032
17,KPNA2 (UniProt P52292),-0.032
18,MED8 isoform 2 (UniProt Q96G25),-0.005
19,MAPK8 isoform 3 (UniProt P45983),0.013
20,MGST3 (UniProt O14880),0.042

row,Target,log2 fold change
1,KIF4A (UniProt O95239),0.004
2,MPP1 (UniProt Q00013),0.022
3,MAP4 (UniProt E7EVA0),0.131
4,LARS2 (UniProt Q15031),-0.036
5,LIMK2 isoform 3 (UniProt P53671),0.175
6,KPNA4 (UniProt O00629),0.019
7,MAP7D3 (UniProt Q8IWC1),0.046
8,METTL7A (UniProt Q9H8H3),0.068
9,LYN (UniProt P07948),0.479
10,LUC7L (UniProt Q9NQ29),-0.04
11,LYSMD3 (UniProt Q7Z3D4),0.034
12,KRR1 (UniProt Q13601),0.144
13,METTL2A (UniProt Q96IZ6),-0.029
14,MARK3 (UniProt P27448),0.075
15,MLH1 (UniProt P40692),0.014
16,KLC2 (UniProt Q9H0B6),0.012
17,MCCC1 (UniProt Q96RQ3),-0.006
18,MAPK3 (UniProt P27361),0.026
19,MITD1 (UniProt Q8WV92),-0.059
